# High-throughput results: PubChem, National Center for Advancing Translational Sciences (NCATS)
# Sm TGR block = blocks Schistosoma mansoni thioredoxin glutathione reductase; actives 3% (n = 360,000); purified TGR, DTNB reduction, TNB absorbance 405 nm; Q962Y6; Potency, µM (series often up to 114 µM), for the others: top-dose activity change, negative = inhibition, most hits filed as inhibitors; AID 485364; note: potency is the fitted concentration of half-maximal effect; nearly all actives have a fitted effect of over 60% in size
#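 TGR 20 nM + NADPH 100 uM (dispensed conc.), cpd preinc 15 min RT; start with NADPH (500 uM addition) then DTNB (15 mM addition). Kinetic TNB absorbance, 405 nm filter. Four-parameter Hill fit across titration.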
# Pf growth 48h = P. falciparum growth inhibition at 48 hours (one generation) | P. falciparum luciferase growth in erythrocytes, 48 h | Potency, µM (series often up to 28.7 µM), for the others: top-dose activity change, negative = inhibition, hits mostly inhibitors | actives 5.9% (n = 310,000) | AID 504832; note: potency is the fitted concentration of half-maximal effect
#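 Compounds are pin-transferred into medium, infected erythrocytes (2% hematocrit, 0.1% parasitemia final) are added, and plates sit one parasite generation at 37 C in 5% CO2. Detection reagent is then added and luminescence measured.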
# Giardia FBPA inh = inhibitors of Giardia lamblia fructose-1,6-bisphosphate aldolase; actives 0.71% (n = 290,000); A8B2U2; purified Giardia FBPA; Potency, µM (titrated, usually from 59.6 µM), for the others: at the top dose activity, negative = inhibition, hits mostly inhibitors; AID 2451; note: potency is the fitted concentration of half-maximal effect; nearly all actives have a fitted effect of over 55% in size
# Target sequence (A8B2U2 whole entry, looked up): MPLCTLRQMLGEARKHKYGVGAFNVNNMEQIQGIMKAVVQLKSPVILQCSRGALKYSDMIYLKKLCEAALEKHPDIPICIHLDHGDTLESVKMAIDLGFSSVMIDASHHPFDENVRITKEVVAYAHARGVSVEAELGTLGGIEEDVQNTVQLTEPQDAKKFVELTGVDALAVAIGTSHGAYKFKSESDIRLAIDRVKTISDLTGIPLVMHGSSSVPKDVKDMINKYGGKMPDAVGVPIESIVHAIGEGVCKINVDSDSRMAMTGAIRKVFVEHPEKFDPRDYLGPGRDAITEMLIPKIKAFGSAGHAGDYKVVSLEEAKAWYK
#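 40 nM FBPA preincubated 10 min at RT with compound (up to 57.5 uM final), then substrate plus GAPDH/TPI/NAD/arsenate coupling and diaphorase/resazurin added. Fluorescence read after 20 min at RT, 525/598 nm.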
# HCMV inh = blocks human cytomegalovirus replication; HFF cells, HCMV-luciferase reporter, 72 h; hits give low values; activity change, negative = inhibition, % at 57.5 µM; actives 4.5% (n = 410,000); in the data active = activity change below about -60%; inconclusive = no clear call, values can overlap the other calls; inactive = above about -39%
#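 Luciferase read-out from HCMV-luciferase-infected HFFs (MOI 1 PFU/cell) 72 h post infection at 37C; compounds added after 16 h cell attachment; activity normalized between buffer-only basal and Salinomycin (10uM) inhibitor controls.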
# Pf growth 96h = inhibits malaria parasite growth, 96 h. actives 6.9% (n = 320,000). Potency, µM (top dose mostly 28.7 µM), for the others: top-dose activity change, negative = inhibition, hits mostly inhibitors. P. falciparum luciferase reporter growth, 96 h; note: potency is the fitted concentration of half-maximal effect
#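 Luminescence readout: decreased luciferase signal marks inhibited growth of reporter-expressing P. falciparum in infected red cells (2% hematocrit, 0.05% parasitemia final), exposed to compound two generations (96 h, 37 C, 5% CO2).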
# * hit, by the source's call; ? = inconclusive; . = no result given; [ ] = dose if it differs, or a comment. Hits are enriched below; roughly 14% of the tested compounds scored in any of these assays. Unless noted, calls come from the whole dose curve; as a rule, active = well fitted curve in the direction sought with a large enough effect; inconclusive = small, poorly fitted or top-dose-only effect, or another doubt; inactive = no such curve, though single readings can be large; an effect the other way counts as inactive or inconclusive. % is set by controls: 0 for no effect and ±100 for the full control effect.
SMILES,Sm TGR block,Pf growth 48h,Giardia FBPA inh,HCMV inh,Pf growth 96h
O=C1[C@H]2[C@@H]3CCN1CCC[C@@H]2C=C[C@@H]3c1ccc(Br)cc1,.,.,.,-20.5,.
CC(=O)N1CCN(c2csc3ccc(F)cc3c2=O)CC1,89.1µM*,.,.,11.0,.
CN(CC(=O)Nc1cccc(S(=O)(=O)N2CCOCC2)c1)CC(=O)Nc1ccc(Cl)c(C(F)(F)F)c1,7.9%,?,.,-74.5*,?
CCOc1ccc(CCN2C(=S)N([C@@H](Cc3ccccc3)CN3CCC[C@@H]3CN3C(=S)NC[C@@H]3Cc3ccc(O)cc3)C[C@@H]2CC(C)C)cc1,.,.,.,1.3,.
Oc1c(-c2cc(-c3ccco3)[nH]n2)ccc2ccccc12,-9.9%,-11.1%,-7.6%,149.3,10.2%
COc1ccc(N2CCN(CCCNS(=O)(=O)c3c(C)noc3/C=C/N(C)C)CC2)cc1,-16.3%,2.94µM*,-2.4%,.,?
CCN=C1S/C(=C\c2cc(OCC)c(O)cc2Br)C(=O)N1CC,-20.3%,11.7µM*,-4.4%,-9.0,10.4µM*
Cc1cc(C)nc(NNS(=O)(=O)c2ccc(Cl)cc2)n1,.,.,.,-60.6*,.
COc1ccc(C)cc1NC(=O)c1ccc2c(O)c(S(=O)(=O)c3ccccc3)c(=O)[nH]c2c1,-6.9%,0.0%,22.2%,-7.6,42.7%
CCOC(=O)N1CCc2c(sc3c2c(=O)n(Cc2ccccc2)c(=O)n3CC(=O)NCC2CCCO2)C1 (centres undefined),-4.9%,5.86µM*,.,-24.8,?
Clc1cc(NCc2cccs2)ccc1N1CCOCC1,44.7µM*,31.5%,?,121.6,3.3%
Cc1ccc(S(=O)(=O)CCC(=O)Oc2ccc(-c3nnco3)cc2)cc1,20µM*,-21.5%,.,14.8,1.3%
CNc1cc(C)nc(-n2nc(C)cc2C)n1,8.9%,8.28µM*,9.7%,?,4.65µM*
Cc1ccc(S(=O)(=O)CCC(=O)Nc2ccccc2C)cc1,39.8µM*,0.0%,-2.1%,6.8,96.4%
CCOc1ccc(Cn2c(C)nc([N+](=O)[O-])c2SCC(O)CCl)cc1[N+](=O)[O-] (centres undefined),10.7%,10.4µM*,0.9%,-19.1,.
O=C(Nc1ccc(Cl)cc1)Nc1ccccc1Sc1ncc([N+](=O)[O-])s1,4.47µM*,2.62µM*,-19.5%,?,40.3%
c1cc2c(cn1)cnc1cscc12,1.0%,8.4%,-5.5%,-63.2*,-3.5%
CC(C)C[C@H]1CN(CCCC[C@H]2CNC(=O)C(=O)N2Cc2ccccc2)C(=O)C(=O)N1CCc1ccc(O)cc1,.,.,.,3.2,.
C=CCn1c(C)cc(-c2csc(NC(=O)C3=COCCO3)n2)c1C,-22.6%,5.22µM*,.,6.7,?
COC(=O)C1=C(C)OC(N)=C(C#N)C1c1ccccc1 (centres undefined),-3.2%,2.0%,-4.1%,-2.0,28.3%
O=C(O)Cc1ccc(NC(=O)c2ccc(NC(=O)c3ccco3)cc2)cc1,?,.,-0.8%,-7.6,8.6%
Cc1ccc2nc3sc(C(=O)N4CCOCC4)c(N)c3cc2c1,-1.4%,177.4%,6.8%,-68.5*,-28.4%
CCOC(=O)C1=C(CN2CCN(C(=O)c3ccco3)CC2)NC(=O)NC1c1ccccc1 (centres undefined),-27.4%,?,.,.,-6.8%
CC1=NN(Cc2ccccc2)C(=O)C1C(c1ccc(Cl)cc1)C(C#N)C#N (centres undefined),14.1µM*,?,-27.5%,-23.3,?
Cc1ccccc1N=Nc1c(N)n[nH]c1N,-11.0%,7.1%,10.8%,14.6,2.94µM*
SMILES,Sm TGR block,Pf growth 48h,Giardia FBPA inh,HCMV inh,Pf growth 96h
Cc1noc(C)c1N=Nc1ccc(Br)cc1C(=O)O,0.7%,17.7%,6.1%,?,13.9%
CCCC(=O)Nc1nnc([C@H]2C[C@H](O)[C@@H](CO)O2)s1,.,.,.,-96.2*,.
CC(C)C[C@H]1COc2cccc(N3CCC[C@H]3CO)c2S(=O)(=O)N1,.,.,.,-25.0,.
CCOc1cccc(C=NNC(=O)C(=O)Nc2cccc(C(F)(F)F)c2)c1O,.,.,.,-62.3*,.
C=CCn1c(Cc2c(C)[nH]c3ccccc23)nnc1SCC(=O)NCc1ccc(F)cc1,31.6µM*,8.28µM*,0.3%,7.3,0.262µM*
COc1ccccc1-c1cccc(-c2nc(C(=O)Nc3nccs3)cc3c2[C@@H](CCO)N(C(=O)CC2CC2)C3)c1,.,.,.,-30.0,.
COc1cccc(N(C(=O)CCl)C(C(=O)NCCc2ccccc2)c2cccs2)c1 (centres undefined),10µM*,11.7µM*,2.1%,-100.4*,9.28µM*
CN(C(=O)c1cccc(NC(=O)Cc2ccc(NC(=O)C3CCCN(C(=O)CCc4ccccc4)C3)cc2)c1)C1CCC1 (centres undefined),.,.,.,-32.2,.
O=C(c1ccccc1)c1ccc2nc(N3CCN(c4ccc(F)cc4)CC3)c3nncn3c2c1,-2.4%,.,.,-66.7*,.
COC(=O)c1sc(N)c(C(=O)OC)c1CSc1nc2sc3c(c2c(=O)n1C)CCC3,-9.1%,?,0.7%,-8.0,1.65µM*
COCC(=O)N1CCC2(CC1)CN(C(=O)Nc1cccc(C#N)c1)C2,.,.,3.2%,.,.
C[C@H]1CN=C(N(C)C)N1CCCCc1ccccc1,-9.7%,?,.,-19.7,?
OCCNc1nc(Nc2ccc(O)cc2)nc2ccccc12,-12.0%,1.65µM*,-7.9%,-11.5,5.22µM*
O=C(C[n+]1ccc2ccccc2c1)Nc1cc(C(F)(F)F)ccc1Cl,-0.2%,1.31µM*,3.1%,-20.4,?
O=C(N/N=C/c1ccc(F)cc1)c1ccccc1,2.0%,101.8%,-5.3%,-18.7,20.6%
CC(C)N1CCN(C(=O)c2ccc(NC(=O)c3ccc(Br)o3)cc2)CC1,22.4µM*,-20.2%,.,-18.0,8.3%
CCCc1cc(=O)oc2c(CN3CCOCC3)c(O)ccc12,-22.0%,?,0.2%,-31.4,?
CC1CCc2c(sc(NC(=O)c3cc(-c4ccc(F)cc4)on3)c2C(N)=O)C1 (centres undefined),0.0%,.,.,-5.7,.
Cc1ccc(NC(=O)CSc2nnc(Cc3cccn3C)n2-c2ccc(F)cc2)c(C)c1,-4.5%,.,3.3%,-32.4,9.28µM*
Cc1ccc(-n2c(O)c(C=NCc3ccccn3)c3ccccc3c2=O)cc1,-5.1%,13.5%,-0.1%,-65.3*,10.5%
